Source: the supplement of paper PMC12636033
± gives the standard deviation of the averaged measurements. In all, about 33,000 sequences were measured (“E-score (rank enrichment, -0.5 to 0.5)”: median about -0.0043, highest 2% from about 0.24 on). The sample as a whole holds a higher share of the highest values than the screen did.

test system: 2Sp-muMax20 (muMax20 with two 2,6-bis(methyl)pyridine Cys staples); assay: PBM 8-mer E-score (E-score (rank enrichment, -0.5 to 0.5)); higher = stronger preferential binding
Procedure: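 Protein binding microarray (universal PBM chip covering all 10-mers in fixed probe flanks) with chemically synthesized human Max(13-93) bHLH-LZ analogs (not full-length Max) bearing noncanonical residues (hArg, Tha, Aib, Nle at 65) and aromatic Cys staples. Read-out per 8-mer (and its reverse complement): E-score (rank-based enrichment, -0.5 to 0.5) and Z-score of median probe intensity.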

Sequence | PBM 8-mer E-score
CAAATGTG | 0.0759 ± 0.025
ACTTTCCG | 0.00749 ± 0.064
CGGTGAAC | 0.0144 ± 0.098
GGGGCAAA | 0.0419 ± 0.059
GATGGCTA | 0.03 ± 0.092
AAGGGGCG | -0.00545 ± 0.089
GTACATAA | 0.171 ± 0.011
CTATGGGC | -0.0549 ± 0.074
CAAAACTA | 0.103 ± 0.013
CCAAACGA | -0.105 ± 0.068
GTAATCTA | 0.259 ± 0.056
TGGGCCAA | -0.0226 ± 0.046
TCCCCACA | 0.235 ± 0.0063
AAATATCA | 0.132 ± 0.038
GTATAAAC | 0.0938 ± 0.044
AGCATACG | 0.02 ± 0.039
ACACGTAG | -0.0191 ± 0.055
ATTGGGGC | 0.253 ± 0.019
ATGGGGTA | 0.239 ± 0.05
ATTGTATC | 0.254 ± 0.043
CCTAAATA | 0.125 ± 0.0015
ACACCGAG | -0.219 ± 0.031
AAATATGG | 0.18 ± 0.0044
ACACAATG | 0.122 ± 0.025
CCGAAGCA | 0.0942 ± 0.036

Sequence | PBM 8-mer E-score
CACGGCCC | -0.216 ± 0.024
TCACCCCA | 0.276 ± 0.021
AGGTCTAG | 0.0236 ± 0.096
CCATAATC | 0.159 ± 0.019
CTTACTAC | 0.122 ± 0.0036
CCTTCACG | -0.0558 ± 0.019
ATATATGC | 0.251 ± 0.052
ACCCGCCG | 0.131 ± 0.01
TCCGGCAA | -0.207 ± 0.0021
GATGATTA | 0.103 ± 0.0017
CTGATCAA | -0.0225 ± 0.021
CCCGTGAG | -0.225 ± 0.016
ATGACTTC | 0.112 ± 0.019
AAAATAAC | 0.2 ± 0.041
ACATGTGA | 0.312 ± 0.0028
TCGGTTAA | -0.144 ± 0.038
ACACGCGA | 0.211 ± 0.037
CCCAGCCG | -0.207 ± 0.031
CCCCACAC | 0.229 ± 0.021
AATAAAGG | 0.0234 ± 0.076
CCCGACTC | -0.0283 ± 0.023
CATATTAG | 0.222 ± 0.025
TGACCTAA | 0.00115 ± 0.0031
AGTAACAA | 0.113 ± 0.089
CCCCTTTA | 0.1759 ± 0.0016

Sequence | PBM 8-mer E-score
ACAAGCTC | -0.194 ± 0.011
ACCAAAGC | 0.0731 ± 0.02
AAGTTTCG | 0.0139 ± 0.064
CGGTTCCC | -0.179 ± 0.095
AGGATGGC | -0.0191 ± 0.078
AAAATGCT | 0.263 ± 0.0092
ATCAATGG | 0.0872 ± 0.022
GATTCCCA | 0.0167 ± 0.092
ACGTGAAA | 0.243 ± 0.025
TTATAAAA | 0.272 ± 0.021
AAGTTATA | 0.0392 ± 0.07
AGGGTATA | 0.24 ± 0.0057
AGTGTGTA | 0.0578 ± 0.047
TGCATTAA | 0.285 ± 0.014
ACGAACTA | -0.0202 ± 0.1
TACAAGAA | 0.213 ± 0.018
AAGCTGCT | -0.0983 ± 0.048
AGCGTGAC | 0.0983 ± 0.058
AGTGTACA | 0.138 ± 0.071
GAAATGTA | 0.0185 ± 0.077
ATTTGTTG | 0.266 ± 0.034
CACGCGTC | 0.2622 ± 0.0015
GAAGGTCA | -0.106 ± 0.027
ATAATCTA | 0.141 ± 0.07
AGACCGTG | -0.2708 ± 0.0017

Sequence | PBM 8-mer E-score
ACCATGTG | 0.262 ± 0.03
GATAGCAC | 0.151 ± 0.043
CAACCCCA | 0.264 ± 0.035
CATCGTGA | -0.256 ± 0.15
CCTCTTAG | -0.00532 ± 0.11
CTGCGTTA | -0.0622 ± 0.026
GAGCTCAC | 0.0534 ± 0.12
ACGTCGCA | -0.0865 ± 0.15
ACAATAAG | 0.1254 ± 0.001
GCACGTGA | 0.29 ± 0.034
AAATCAGG | 0.041 ± 0.025
GCACGCGA | 0.0689 ± 0.0054
CTATATCA | 0.24 ± 0.0079
ACATTATC | 0.159 ± 0.038
ATGTACTA | 0.258 ± 0.061
CACAGAGC | -0.0473 ± 0.035
GTAAATAA | 0.157 ± 0.059
AATCTATC | 0.061 ± 0.099
CGGATCAA | -0.188 ± 0.075
AGAAGCGA | -0.0304 ± 0.05
TACAAAAA | 0.26 ± 0.052
GGTGTTGA | 0.0564 ± 0.02
CGGAATTC | -0.121 ± 0.019
CAGCATGG | 0.258 ± 0.074
ATTGTCTA | 0.269 ± 0.012

Sequence | PBM 8-mer E-score
ACTGAACT | 0.049 ± 0.03
AAGCGCTT | 0.29 ± 0.074
ATGGGGTG | 0.175 ± 0.018
GACCCATC | -0.0849 ± 0.083
CACGGATC | -0.305 ± 0.0061
ACCTTGAT | 0.0217 ± 0.046
GTAGGGGA | 0.29 ± 0.033
GAATAGAC | 0.104 ± 0.096
GGTTGGCA | -0.0827 ± 0.032
AGTTTAAA | 0.181 ± 0.021
AGAGCCCG | -0.276 ± 0.012
AGTTAATA | 0.138 ± 0.027
ATATTATG | 0.274 ± 0.083
ACGGGTGA | -0.227 ± 0.052
ACATTATG | 0.147 ± 0.1
AGACCCCC | -0.388 ± 0.063
ATGCATCA | 0.347 ± 0.046
CTGGCAAG | -0.0269 ± 0.07
ACCTGTGC | -0.0312 ± 0.029
GCATGTAC | 0.2075 ± 0.0014
AAGGCGCC | 0.175 ± 0.087
ACCTCCCC | 0.0632 ± 0.019
GTATTATA | 0.259 ± 0.053
ATTCGTCA | 0.0337 ± 0.012
ATAATTGA | 0.2552 ± 0.0018

Sequence | PBM 8-mer E-score
AAAATCAA | -0.044 ± 0.037
ACATATAG | 0.174 ± 0.031
CAGGATCC | 0.0142 ± 0.1
CTGCATAC | 0.0466 ± 0.068
ATTAGCTC | 0.0373 ± 0.031
AGCACATA | 0.0303 ± 0.1
TCATACGA | 0.214 ± 0.047
AGTGGGGA | 0.245 ± 0.011
GCCGTTCC | -0.21 ± 0.089
CCAGCAGG | -0.054 ± 0.077
TGAACGAA | 0.0338 ± 0.048
CCCGCCCG | 0.16 ± 0.065
GTAGAATA | 0.253 ± 0.0027
ACCGGTAG | -0.253 ± 0.036
GACGGGCA | -0.0942 ± 0.011
GGTTTTTA | 0.118 ± 0.05
CTATCCTC | 0.0112 ± 0.011
ATATTTAC | 0.159 ± 0.032
ACATGCAA | 0.0816 ± 0.11
AAATAGGG | 0.208 ± 0.0056
AGCACGTA | 0.0888 ± 0.021
GCATGCGA | 0.3 ± 0.012
GTTAACAA | 0.239 ± 0.026
CTAATCTA | 0.0847 ± 0.035
ATTACATG | 0.242 ± 0.037

Sequence | PBM 8-mer E-score
CCCCTGCG | -0.168 ± 0.0048
AGTATAAA | 0.186 ± 0.048
GAAATCAC | 0.142 ± 0.072
AACCTACT | -0.0133 ± 0.062
CCACCCGG | -0.213 ± 0.012
GAGCTGAA | 0.0148 ± 0.13
AGTCACGA | -0.0662 ± 0.009
GCTTTTAA | -0.0089 ± 0.0068
AATGGGTA | 0.0946 ± 0.14
CAGAGGCC | -0.0446 ± 0.062
CACGGCTA | -0.249 ± 0.073
ACTGCCAA | 0.0746 ± 0.053
ACGGGTGC | -0.0393 ± 0.032
ATCCCCAG | 0.0388 ± 0.058
CCTAGTAG | 0.00183 ± 0.043
GCTAGTCA | 0.103 ± 0.052
ATTATGTA | 0.252 ± 0.063
ACGTTGAA | 0.123 ± 0.036
AGACAATG | 0.00664 ± 0.0054
CAATATTC | 0.0714 ± 0.068
AATAGTCA | 0.109 ± 0.0063
CATTTAAA | 0.239 ± 0.026
